# Where a structure was tested more than once in an assay, its records may differ in their call. The source made the active and inactive calls. How the source made its calls: active means hit-call score of the fitted dose curve at least 0.9, where 1 is the maximum; inactive means score below 0.9.
# Assays:
# [1] = read-out: Macrophage colony-stimulating factor (MCSF), CSF1 (gene 1435); test: BSK_hDFCGF_MCSF: BioMAP Diversity Plus: hDFCGF Assay for Macrophage colony-stimulating factor (MCSF) Biomarker Activity (AID 2283060); details: primary human foreskin fibroblasts; actives raise or lower the signal
# How it was run: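 M-CSF levels, determined by ELISA, are taken at 24 h after dosing human skin fibroblasts. Responses in either direction are fitted with DMSO serving as the baseline.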
# [2] = BSK_hDFCGF_SRB: Viability Assessment in the BioMAP Diversity Plus: hDFCGF Assay (AID 2283061); details: primary human foreskin fibroblasts;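 further: cells exposed to compound for 24 h before the read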
# How it was run: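 Cells were dosed with test chemical, cultured 24 h, fixed with 10% TCA, then stained with 0.1% SRB and read at 560 nm. The fibroblasts were human foreskin primary cells, and DMSO served as baseline.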
# [3] = read-out: TIMP metallopeptidase inhibitor 1 (TIMP1), TIMP1 (gene 7076); test: BSK_hDFCGF_TIMP1: BioMAP Diversity Plus: hDFCGF Assay for TIMP metallopeptidase inhibitor 1 (TIMP1) Biomarker Activity (AID 2283062); details: primary human foreskin fibroblasts; actives raise or lower the signal
# How it was run: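 Fibroblasts from human foreskin are treated with test chemical and harvested at 24 h. TIMP-1 is quantified by ELISA, and gain or loss of signal is scored against DMSO.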
# [4] = read-out: Monokine induced gamma interferon (MIG), CXCL9 (gene 4283); test: BSK_hDFCGF_MIG: BioMAP Diversity Plus: hDFCGF Assay for Monokine induced gamma interferon (MIG) Biomarker Activity (AID 2283063); details: primary human foreskin fibroblasts; actives raise or lower the signal
# How it was run: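 MIG signal, determined by ELISA, reflects 24 h chemical exposure of human skin primary fibroblasts. DMSO serves as negative control and baseline.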
# [5] = read-out: Matrix Metallopeptidase 1 (MMP1), MMP1 (gene 4312); test: BSK_hDFCGF_MMP1: BioMAP Diversity Plus: hDFCGF Assay for Matrix Metallopeptidase 1 (MMP1) Biomarker Activity (AID 2283064); details: primary human foreskin fibroblasts; actives raise or lower the signal
# How it was run: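 hDFCGF primary fibroblasts (human foreskin); chemical added; 24 h; MMP1 by ELISA; bidirectional fit vs DMSO.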
# [6] = read-out: Plasminogen activator inhibitor-1 (PAI1), SERPINE1 (gene 5054); test: BSK_hDFCGF_PAI1: BioMAP Diversity Plus: hDFCGF Assay for Plasminogen activator inhibitor-1 (PAI1) Biomarker Activity (AID 2283066); details: primary human foreskin fibroblasts; actives raise or lower the signal
# How it was run: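 Human foreskin fibroblasts in the hDFCGF system were dosed with compound for 24 h; PAI-1 was quantified by ELISA. Bidirectional curve fitting used DMSO as negative control and baseline.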
# [7] = read-out: Intercellular Adhesion Molecule 1 (ICAM1), ICAM1 (gene 3383); test: BSK_KF3CT_ICAM1: BioMAP Diversity Plus: KF3CT Assay for Intercellular Adhesion Molecule 1 (ICAM1) Biomarker Activity (AID 2283067); details: primary human keratinocytes with fibroblasts; actives raise or lower the signal
# How it was run: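 Dose the keratinocyte/fibroblast co-culture, wait 24 h, measure ICAM-1 by ELISA, then fit increases or decreases against DMSO. Cytotoxicity is checked in parallel cultures by SRB total-protein staining.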
# [8] = read-out: Interferon-gamma inducible Protein 10 (IP10), CXCL10 (gene 3627); test: BSK_KF3CT_IP10: BioMAP Diversity Plus: KF3CT Assay for Interferon-gamma inducible Protein 10 (IP10) Biomarker Activity (AID 2283068); details: primary human keratinocytes with fibroblasts; actives raise or lower the signal
# How it was run: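 Signal is secreted/surface IP-10 by ELISA in a human primary skin co-culture of keratinocytes and foreskin fibroblasts, taken 24 h post-dosing; DMSO served as negative control.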
# [9] = BSK_KF3CT_SRB: Viability Assessment in the BioMAP Diversity Plus: KF3CT Assay (AID 2283069); details: primary human keratinocytes with fibroblasts;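 further: total protein by sulforhodamine B staining as a cytotoxicity measure; fitted for both signal gain and loss against DMSO baseline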
# How it was run: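 Keratinocytes co-cultured with foreskin fibroblasts (human primary); chemical added, 24 h; fix 10% TCA, stain 0.1% SRB, A560. Bidirectional fit vs DMSO.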
# [10] = read-out: Interleukin-1 alpha (IL1a), IL1A (gene 3552); test: BSK_KF3CT_IL1a: BioMAP Diversity Plus: KF3CT Assay for Interleukin-1 alpha (IL1a) Biomarker Activity (AID 2283070); details: primary human keratinocytes with fibroblasts; actives raise or lower the signal
# How it was run: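 Chemicals were dosed onto co-cultured human keratinocytes and foreskin fibroblasts, IL-1a was quantified by ELISA at 24 h, and activity was fitted in both directions relative to DMSO controls.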
# [11] = read-out: TIMP metallopeptidase inhibitor 2 (TIMP2), TIMP2 (gene 7077); test: BSK_KF3CT_TIMP2: BioMAP Diversity Plus: KF3CT Assay for TIMP metallopeptidase inhibitor 2 (TIMP2) Biomarker Activity (AID 2283071); details: primary human keratinocytes with fibroblasts; actives raise or lower the signal
# How it was run: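 Human primary keratinocyte/foreskin fibroblast co-culture dosed with chemical and sampled at 24 h. TIMP-2 levels quantified by ELISA; bidirectional fitting against DMSO negative control as baseline.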
# [12] = read-out: C-C motif chemokine 2 (Homo sapiens) (UniProt P13500); test: BSK_KF3CT_MCP1: BioMAP Diversity Plus: KF3CT Assay for Monocyte Chemoattractant Protein 1 (MCP1/CCL2) Biomarker Activity (AID 2283073); details: primary human keratinocytes with fibroblasts; actives raise or lower the signal
# How it was run: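 Keratinocytes and foreskin fibroblasts were co-cultured, dosed with chemical, and sampled 24 h later. MCP-1 was quantified by ELISA, and the endpoint was analyzed with bidirectional fitting using DMSO as negative control.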
# [13] = read-out: Matrix Metallopeptidase 9 (MMP9), MMP9 (gene 4318); test: BSK_KF3CT_MMP9: BioMAP Diversity Plus: KF3CT Assay for Matrix Metallopeptidase 9 (MMP9) Biomarker Activity (AID 2283074); details: primary human keratinocytes with fibroblasts; actives raise or lower the signal
# How it was run: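 Human keratinocyte/foreskin fibroblast co-culture; compound added; 24 h; MMP-9 by ELISA; bidirectional fit vs DMSO baseline.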
# [14] = read-out: urokinase plasminogen activator (uPA), PLAU (gene 5328); test: BSK_KF3CT_uPA: BioMAP Diversity Plus: KF3CT Assay for urokinase plasminogen activator (uPA) Biomarker Activity (AID 2283075); details: primary human keratinocytes with fibroblasts; actives raise or lower the signal
# How it was run: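 ELISA readout of uPA, analyzed for signal gain or loss relative to DMSO, from a human primary keratinocyte–foreskin fibroblast co-culture measured 24 h after chemical treatment.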
# CD40, CD40 (gene 958) = test: BSK_LPS_CD40: BioMAP Diversity Plus: LPS Assay for CD40 Biomarker Activity (AID 2283076); details: primary human HUVEC with PBMC; actives raise or lower the signal
# How it was run: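 CD40 signal, measured by ELISA, is fitted in both directions relative to DMSO vehicle. The system is an LPS-driven human vascular primary co-culture of endothelial cells and PBMC, sampled 24 h after compound addition.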
# [15] = read-out: E-selectin (Homo sapiens) (UniProt P16581); test: BSK_LPS_Eselectin: BioMAP Diversity Plus: LPS Assay for Eselectin Biomarker Activity (AID 2283077); details: primary human HUVEC with PBMC; actives raise or lower the signal
# How it was run: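 Signal of E-selectin, detected by ELISA, served as the endpoint; cells were umbilical vein endothelium with PBMC, read 24 h after treatment. DMSO defined baseline, and both increases and decreases were fitted.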
# [16] = read-out: Interleukin-8 (IL8), CXCL8 (gene 3576); test: BSK_LPS_IL8: BioMAP Diversity Plus: LPS Assay for Interleukin-8 (IL8) Biomarker Activity (AID 2283078); details: primary human HUVEC with PBMC; actives raise or lower the signal
# How it was run: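 Endothelial cells and PBMC from human donors are co-cultured, treated with chemicals and LPS, then assayed for IL-8 by ELISA after 24 h. Parallel SRB staining (0.1% SRB after 10% TCA fixation, 560 nm) flags cytotoxicity.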
# [17] = read-out: Vascular cell adhesion molecule 1 (VCAM1), VCAM1 (gene 7412); test: BSK_hDFCGF_VCAM1: BioMAP Diversity Plus: hDFCGF Assay for Vascular cell adhesion molecule 1 (VCAM1) Biomarker Activity (AID 2283065); details: primary human foreskin fibroblasts; actives raise or lower the signal
# How it was run: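 Cells are dosed, cultured for 24 h, then VCAM-1 is quantified by ELISA; signal increases and decreases are both fitted relative to DMSO.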
# [18] = read-out: Transforming growth factor beta 1 (TGFb1), TGFB1 (gene 7040); test: BSK_KF3CT_TGFb1: BioMAP Diversity Plus: KF3CT Assay for Transforming growth factor beta 1 (TGFb1) Biomarker Activity (AID 2283072); details: primary human keratinocytes with fibroblasts; actives raise or lower the signal
# How it was run: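 Human keratinocyte plus foreskin fibroblast primary co-culture, dosed with chemical for 24 h. TGF-b1 quantified by ELISA. Activity fitted bidirectionally against DMSO negative control as baseline.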
# Sequence of E-selectin (Homo sapiens) (P16581 whole entry, looked up): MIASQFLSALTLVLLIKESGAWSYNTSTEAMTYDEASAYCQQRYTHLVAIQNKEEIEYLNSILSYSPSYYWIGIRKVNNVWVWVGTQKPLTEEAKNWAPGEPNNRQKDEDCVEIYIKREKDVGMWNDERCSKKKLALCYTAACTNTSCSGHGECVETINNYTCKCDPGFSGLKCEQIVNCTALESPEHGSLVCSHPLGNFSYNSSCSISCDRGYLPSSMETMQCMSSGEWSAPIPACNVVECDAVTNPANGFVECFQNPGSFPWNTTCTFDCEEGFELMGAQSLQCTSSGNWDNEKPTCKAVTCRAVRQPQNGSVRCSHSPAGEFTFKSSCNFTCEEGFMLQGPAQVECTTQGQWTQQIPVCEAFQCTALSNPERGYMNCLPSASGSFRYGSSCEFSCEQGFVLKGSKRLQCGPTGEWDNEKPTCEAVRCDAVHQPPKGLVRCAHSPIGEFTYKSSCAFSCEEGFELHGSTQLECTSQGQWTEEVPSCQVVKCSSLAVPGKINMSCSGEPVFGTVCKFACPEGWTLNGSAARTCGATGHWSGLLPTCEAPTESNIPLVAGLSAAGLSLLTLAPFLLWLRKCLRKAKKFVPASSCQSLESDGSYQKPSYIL
smiles,measurement,setting,value
O=C(O)C(F)(F)C(F)(F)C(F)(F)C(F)(F)C(=O)O,outcome,[1],inactive
same,outcome,[2],inactive
same,outcome,[3],inactive
same,outcome,[4],inactive
same,outcome,[5],inactive
same,outcome,[6],inactive
same,outcome,[7],inactive
same,outcome,[8],inactive
same,outcome,[9],inactive
same,outcome,[10],inactive
same,outcome,[11],inactive
same,outcome,[12],inactive
same,outcome,[13],inactive
same,outcome,[14],inactive
same,outcome,"CD40, CD40 (gene 958)",inactive
same,outcome,[15],inactive
same,AC50,[16],30 µM (active)
same,outcome,[16],inactive
CC1(C)CC(O)CC(C)(C)N1[O],outcome,[1],inactive
same,outcome,[2],inactive
same,outcome,[4],inactive
same,outcome,[5],inactive
same,outcome,[17],inactive
same,outcome,[6],inactive
same,outcome,[7],inactive
same,outcome,[8],inactive
same,outcome,[9],inactive
same,outcome,[10],inactive
same,outcome,[11],inactive
same,outcome,[18],inactive
same,outcome,[12],inactive
same,outcome,[13],inactive
same,outcome,[14],inactive
same,outcome,"CD40, CD40 (gene 958)",inactive
same,outcome,[15],inactive
same,outcome,[16],inactive
CCN1CN(CC)CN(CC)C1,outcome,[1],inactive
same,outcome,[2],inactive
same,outcome,[4],inactive
same,outcome,[5],inactive
same,outcome,[17],inactive
same,outcome,[6],inactive
same,outcome,[7],inactive
same,outcome,[8],inactive
same,outcome,[9],inactive
same,outcome,[10],inactive
same,outcome,[11],inactive
same,outcome,[18],inactive
same,outcome,[12],inactive
same,outcome,[13],inactive
same,outcome,[14],inactive
same,outcome,"CD40, CD40 (gene 958)",inactive
same,outcome,[15],inactive
same,outcome,[16],inactive
CCc1cccc(C)c1N(C(=O)CS(=O)(=O)O)C(C)COC (configuration not stated),outcome,[1],inactive
same,outcome,[2],inactive
same,outcome,[4],inactive
same,outcome,[5],inactive
same,outcome,[17],inactive
same,outcome,[6],inactive
same,outcome,[7],inactive
same,outcome,[8],inactive
same,outcome,[9],inactive
same,outcome,[10],inactive
same,outcome,[11],inactive
same,outcome,[18],inactive
same,outcome,[12],inactive
same,outcome,[13],inactive
same,outcome,[14],inactive
same,outcome,"CD40, CD40 (gene 958)",inactive
same,outcome,[15],inactive
same,outcome,[16],inactive
CCOC(=O)/C=C\C(=O)OCC,outcome,[1],inactive
same,outcome,[2],inactive
same,outcome,[3],inactive
same,outcome,[4],inactive
same,outcome,[5],inactive
same,outcome,[17],inactive
same,outcome,[6],inactive
same,outcome,[7],inactive
same,outcome,[8],inactive
same,outcome,[9],inactive
same,outcome,[10],inactive
same,outcome,[11],inactive
same,outcome,[18],inactive
same,AC50,[12],3.97 µM (active)
same,outcome,[13],inactive
same,outcome,[14],inactive
same,outcome,"CD40, CD40 (gene 958)",inactive
same,outcome,[15],inactive
same,outcome,[16],inactive
Clc1cc(Cl)c(Cl)c(Cl)c1Cl,outcome,[1],inactive
same,outcome,[2],inactive
same,outcome,[4],inactive
same,outcome,[5],inactive
same,outcome,[17],inactive
same,outcome,[6],inactive
same,outcome,[7],inactive
same,outcome,[8],inactive
same,outcome,[9],inactive
same,outcome,[10],inactive
same,AC50,[11],20 µM (active)
same,outcome,[18],inactive
same,outcome,[12],inactive
same,outcome,[13],inactive
same,outcome,[14],inactive
same,outcome,"CD40, CD40 (gene 958)",inactive
same,outcome,[15],inactive
same,outcome,[16],inactive
O=C(Cl)c1c(Cl)c(Cl)c(C(=O)Cl)c(Cl)c1Cl,outcome,[1],inactive
same,outcome,[2],inactive
same,outcome,[4],inactive
same,outcome,[5],inactive
same,outcome,[17],inactive
same,AC50,[6],0.016 µM (active)
same,outcome,[7],inactive
same,outcome,[8],inactive
same,outcome,[9],inactive
same,outcome,[10],inactive
same,outcome,[11],inactive
same,outcome,[18],inactive
same,outcome,[12],inactive
same,outcome,[13],inactive
same,outcome,[14],inactive
same,outcome,"CD40, CD40 (gene 958)",inactive
same,outcome,[15],inactive
same,outcome,[16],inactive

# Source: PubChem BioAssay (EPA / NIEHS)
